{"source": "PubChem BioAssay (NCI)", "note": "About 83,000 compounds went through this panel and 20% of them were active in at least one assay; those are over-represented in the sample as a whole.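 The endpoint reported here, percent growth, reads 100 for growth as untreated, 0 for no net growth and -100 for all cells dead.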 Values without a mark were called inactive. Calls of active or inactive are those of the source. Rule for the calls: active = growth percent below 10; inactive = the rest."}
{"tested_on": "CAKI-1 renal", "test": "NCI-60 one-dose screen, 48 h (100 = growth as untreated, 0 = no growth, -100 = all killed)", "details": "10 µM unless noted"}
{"molecule": "COc1cccc(/C=C/c2c(C(=O)O)cccc2[N+](=O)[O-])c1OC", "growth": "94.2%"}
{"molecule": "COc1ccc(OC)c(C(=O)c2oc3ccc(Br)cc3c2N)c1", "growth": "0.0162% (active)"}
{"molecule": "COc1ccc(-c2cn[nH]c2-c2cc(OC)c3c(c2)OCO3)cc1", "growth": "24.9%"}
{"molecule": "COc1ccccc1CNCCCN1C(=O)c2ccc3c4c(ccc(c24)C1=O)C(=O)N(CCCNCCCCNCCCCN)C3=O", "growth": "64%"}
{"molecule": "Nc1c(C(=O)c2ccc(F)cc2)sc2nc3c(cc12)CCCC3", "growth": "84.6%"}
{"molecule": "COc1cccc(C2CC(=O)Nc3c2c(C)nn3-c2nc3ccccc3[nH]2)c1OC", "note": "(centres undefined)", "growth": "80.6%"}
{"molecule": "COc1ccc(NC(=O)CSc2nc3ccc(Cl)cc3c(=O)n2-c2ccccc2C(F)(F)F)c(OC)c1OC", "growth": "78.4%"}
{"molecule": "CC(C)[C@H](CO)Nc1nc(Nc2ccc(C(=O)NCCNS(=O)(=O)c3cccc4c(N(C)C)cccc34)c(Cl)c2)c2ncn(C(C)C)c2n1", "growth": "48.6%"}
{"molecule": "COc1cc(-c2nc(-c3nc4ccccc4[nH]3)cc3c2[nH]c2ccccc23)cc(OC)c1OC", "growth": "20%"}
{"molecule": "COc1ccc(/C=C/C(=O)c2cc(OC)c(OC)c(OC)c2)cc1OCc1cn(Cc2ccc(F)cc2)nn1", "growth": "4.33% (active)"}
{"molecule": "CCN(CC)P(=O)(N(CC)CC)N(CCCSC/C=C(\\C)CC/C=C(\\C)CCC=C(C)C)CCCN1CCN(C)CC1", "growth": "89.9%"}
{"molecule": "O=C(O)c1cccc([N+](=O)[O-])c1/C=C/c1ccccc1", "growth": "93.4%"}
{"molecule": "Cc1ccc(C(=O)c2sc3nc4c(cc3c2N)CCCC4)c(C)c1", "growth": "7.6% (active)"}
{"molecule": "COc1ccc(Cn2c(SC)nc(=O)n(Cc3ccc(Cl)cc3)c2=O)cc1", "growth": "70.5%"}
{"molecule": "COc1ccc(Cn2cc(COc3cc(/C=C/C(=O)c4cc(OC)c(OC)c(OC)c4)ccc3OC)nn2)cc1", "growth": "17.5%"}
{"molecule": "COc1ccc(-c2nc(-c3nc4ccc(F)cc4[nH]3)cc3c2[nH]c2ccccc23)cc1", "growth": "15.2%"}
{"molecule": "COc1ccc(C2CC(=O)Nc3c2c(C)nn3-c2nc3ccccc3[nH]2)cc1OC", "note": "(centres undefined)", "growth": "72.8%"}
{"molecule": "COc1ccc(NC(=O)CSc2nc3ccccc3c(=O)n2-c2ccccc2C(F)(F)F)c(OC)c1OC", "growth": "98.4%"}
{"molecule": "COc1ccc(C(=O)/C=C/c2ccc(/C=C/c3cc(OC)c(OC)c(OC)c3)cc2)cc1", "growth": "74.4%"}
